Source: PubChem BioAssay AID374 (University of Pittsburgh Molecular Library Screening Center, 2006)
Screen size: about 65,000 compounds; about 100 (0.15%) were called active. Many of the other results were omitted from the sample, so actives are more common in it than they were. Values without a mark were called inactive.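 The calls were made as follows: active = inhibition above about 50% (limit read from the data); inconclusive = inhibition over screen mean plus 3 SD, below that limit; inactive = the rest.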

Each molecule was assayed against Dual specificity protein phosphatase 1 (Homo sapiens) (UniProt P28562) (assay: MKP-1 phosphatase inhibitors, primary screen, biochemical, in vitro (AID 374;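 also: 0% = DMSO max control wells and 100% = wells with enzyme stopped by NaOH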)). Settings: recombinant MKP-1, OMFP hydrolysis fluorescence; stronger effect = higher value;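 compounds tested at a single concentration somewhere between 10 and 100 µM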.
Sequence of Dual specificity protein phosphatase 1 (Homo sapiens) (P28562 whole entry, looked up): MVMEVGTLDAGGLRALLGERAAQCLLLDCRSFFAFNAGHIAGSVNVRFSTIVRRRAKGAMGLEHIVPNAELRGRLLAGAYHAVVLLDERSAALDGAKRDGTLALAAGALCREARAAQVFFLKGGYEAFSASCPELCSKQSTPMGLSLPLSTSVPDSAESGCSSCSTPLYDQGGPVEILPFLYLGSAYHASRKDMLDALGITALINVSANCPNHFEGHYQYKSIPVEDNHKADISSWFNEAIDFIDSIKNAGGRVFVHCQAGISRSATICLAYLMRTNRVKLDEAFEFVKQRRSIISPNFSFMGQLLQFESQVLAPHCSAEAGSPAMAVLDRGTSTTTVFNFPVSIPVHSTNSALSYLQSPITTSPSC
In the case of `COC(=O)N(c1ccc(OC)cc1)P1(=S)OCCC(C)O1` (stereo not given), the inhibition is reported as 100% (active).
Work on `COC(=O)C(c1ccccc1)N1CCCCCC1` (stereo not given) yielded an inhibition of -10.8%.
Molecule `CCc1nc2ccccc2c(=O)n1-c1cccc(OC)c1` has an inhibition of 2.83%.
Molecule `CCN(CC)CCOC(=O)c1cc2cc(COC)ccc2o1` has an inhibition of 2.26%.
Molecule `CCOC(=O)c1c(N)n(Cc2ccccc2)c2nc3ccccc3nc12` has an inhibition of 32.1%.
